Measured values published in PubChem BioAssay AID485314 (National Center for Advancing Translational Sciences (NCATS), 2010).
Hit rate of the full screen: of about 340,000 compounds, about 4,500 (1.3%) were called active. Inconclusive results (about 5%) are left out. The sample as a whole holds a higher share of actives than the screen did. A number with no mark means an inactive call. Calls follow the shape of the dose curve; as a rule, active = well fitted inhibition curve with a large enough effect; inconclusive = small, poorly fitted or top-dose-only effect, or another doubt; inactive = no such curve, though single readings can be large or run the other way.

Biological target: DNA polymerase beta (Homo sapiens) (UniProt P06746)
Experiment: qHTS Assay for Inhibitors of DNA Polymerase Beta
Details: Pol beta primer extension/strand displacement, fluorescence kinetic; series mostly up to 114 µM; activity change, negative = inhibition: at the top concentration
Procedure, shortened: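 10 nM enzyme + cpd, 15 min RT; start with substrate 50 nM final; read 0 min and after 10 min RT. Corrected, normalized data; 4-parameter Hill curve fit.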
% is scaled to controls: 0 for no effect and ±100 for the full control effect; potency is read from the fitted curve at half-maximal effect.

Compound	activity change, negative = inhibition [%]	Potency
COc1ccc(CNC(=O)C(Cc2ccccc2)n2cccc2)cc1 (stereo unspecified)	-10.3	–
COc1ccc(C(=O)/C=C/c2ccc(-c3ccccc3)cc2)cc1CSCC(=O)O	14.7	–
Cc1cccc(NC(=O)NC2(C)CCS(=O)(=O)C2)c1 (stereo unspecified)	22.6	–
O=C(CC1N=C2c3ccccc3N=C(SCc3cccc(Cl)c3)N2C1=O)NCc1ccc2c(c1)OCO2 (stereo unspecified)	1.32	–
Cc1nc2ccc(C(=O)N/N=C/c3ccc(O)cc3)cc2[nH]1	–	17.8 µM (active)
COc1ccc(-n2c(C)nc3c(cnn3-c3ccc(F)cc3)c2=O)cc1	42.6	–
COc1ccc(C)cc1NC(=O)CCc1c(C)nn(-c2ccc(N3CCOCC3)nn2)c1C	0.568	–
C=C(C)C(=O)Nc1cccc(C2=NOC3(C2)C[C@H](C(N)=O)N(C(=O)C(c2ccccc2)c2ccccc2)C3)c1 (stereo partly specified)	–	14.1 µM (active)
Cc1cc(C)nc(N2CCN(c3ncnc4c3oc3ccccc34)CC2)n1	2.21	–
COc1ccc(C(=O)COC(=O)CCCC(=O)Nc2cc(C(F)(F)F)ccc2Cl)cc1	-2.85	–
O=C(CC1N=C2c3ccccc3N=C(SCc3ccccc3Cl)N2C1=O)NCc1ccco1 (stereo unspecified)	–	12.6 µM (active)
COCCNC(=O)Nc1ccc2nc(-c3ccco3)c(-c3ccco3)nc2c1	–	2.24 µM (active)
O=C(Nc1nnc(Cc2ccccc2)s1)c1cnccn1	5.98	–
CCOC(=O)c1ccc(N2C(=O)c3n[nH]c(C)c3C2c2ccc(O)c(OC)c2)cc1 (stereo unspecified)	6.08	–
COc1ccccc1N1CC(C(=O)Nc2nnc(SCC(=O)NC(C)C)s2)CC1=O (stereo unspecified)	21.8	–
Cc1ccc(NC(=O)CSc2nc(CSc3ccc(C)cc3)cc(=O)[nH]2)cc1	0.354	–
Cc1ccc(OCC(=O)OCc2cc(=O)n3nc(C4CC4)sc3n2)cc1	-1.49	–
CCOC(=O)Cc1csc(SCc2cc(=O)oc3cc(O)ccc23)n1	31.2	–
COc1ccc(S(=O)(=O)NCc2cccn2Cc2cccc(C)c2)cc1Cl	-0.864	–
Cc1cc(C)cc(NC(=O)c2cnc3sc(N4CCCC4)nn3c2=O)c1	-0.911	–
O=c1[nH]n2c(-c3ccccc3)nc(O)c2c2ccccc12	34.8	–
Cc1cc(=O)n2[nH]c(-c3cccc(Cl)c3)cc2n1	-0.142	–
Cc1ccc(C(=O)NNc2ncnc3ccccc23)cc1	0.16	–
CCSC1=C(C#N)C(=O)n2c1cc1c2CCCC1	–	39.8 µM (active)
CC(=O)Nc1cccc(NC(=O)CSc2nccn2Cc2ccc3c(c2)OCO3)c1	-15.7	–
O=C(c1ccc(O)cc1)c1ccc(C(=O)O)c(C(=O)O)c1	–	35.5 µM (active)

Compound	activity change, negative = inhibition [%]	Potency
CCn1c2c(c(=O)n3ncc(C(=O)N4CCN(c5ccccc5)CC4)c13)CN(Cc1ccc(OC)cc1)CC2	1.91	–
CCn1cc(C(=O)N2CCN(c3cc(C)ccc3C)CC2)c(=O)c2cc(S(=O)(=O)N(C)C3CCCCC3)ccc21	18.9	–
Cc1ccc(-c2nn(-c3ccccc3)cc2/C=C2\SC(=S)N(CCCCCC(=O)O)C2=O)o1	–	50.1 µM (active)
CC(=O)c1ccc(S(=O)(=O)N2CCN(C(=O)/C=C/c3ccc4ccccc4n3)CC2)cc1	–	11.2 µM (active)
COc1cccc(CNC(=O)c2ccc3c(c2)N(Cc2ccc(C(F)(F)F)cc2)C(=O)c2ccccc2S3)c1OC	0.414	–
N#Cc1c(N2CCCCC2)nc(N)c2c(N)nc(SCC(=O)O)cc12	–	35.5 µM (active)
O=C(Cc1cccs1)Nc1nnc(SCc2ccc(F)cc2)s1	-18.1	–
Cc1ccc(C(=O)NC(C)c2ccccc2)cc1Br (stereo unspecified)	-3.8	–
Cc1ccc(-c2ccc(CCC(=O)O)n2-c2ccc(C(N)=O)cc2)cc1	6.21	–
Cc1cccc(-n2ccnc2SCC(=O)Nc2cccc3ccccc23)c1C	10.7	–
O=C(NCc1ccccc1Cl)C1=Cc2cc(Br)ccc2OC1	1.78	–
COc1ccc(-c2nn(-c3ccccc3)cc2/C=C2/SC(=S)N(CCCC(=O)O)C2=O)c(C)c1	5.41	–
Cc1cccc(N2CCN(C(=O)c3cccc(S(=O)(=O)N4CCc5ccccc5C4)c3)CC2C)c1 (stereo unspecified)	2.53	–
O=C(CSC1=NCCS1)Nc1nc(-c2ccccc2)cs1	16.3	–
O=c1oc(-c2ccco2)nc2sc3c(c12)CCCCC3	3.53	–
Cc1ccccc1OCCSc1nc2ccc(NC(=O)c3ccco3)cc2s1	0.968	–
Cc1ccc(C)c(NC(=O)CSC2=Nc3ccccc3N=C(c3ccc(F)cc3)C2)c1	19.4	–
COc1ccc(N2CCN(C(=O)C3CCN(S(=O)(=O)c4ccc(C)cc4)CC3)CC2)cc1	0.247	–
CCN(CC)CCOC(=O)c1ccc(NC(=O)CNC(=O)c2ccccc2)cc1	8.66	–
Cc1ccc(OCC(=O)OCc2cc(=O)n3nc(C4CC4)sc3n2)cc1C	35.9	–
CCOc1ccccc1CNC(=O)Nc1cn(CC(C)C)c(=O)c2ccccc12	5.13	–
Cc1ccc(CCNC(=O)c2nnc(Cc3cccc(F)c3)o2)cc1	1.44	–
CCCCc1nn2c(=O)cc(COC(=O)c3cccc(NC(=O)COc4ccccc4)c3)nc2s1	1.33	–
O=c1[nH]c(SCc2cccc(F)c2)nc2ccccc12	25	–
Cc1ccc2onc(CC(=O)N3CCN(c4ccc(Cl)cc4)CC3)c2c1	-2.82	–
CC(C)(C)C1C/C(=C/c2ccco2)C(=O)/C(=C/c2ccco2)C1 (stereo unspecified)	–	10 µM (active)

Compound	activity change, negative = inhibition [%]	Potency
COc1ccc(S(=O)(=O)Nc2cc3c(C(=O)OC(C)C)c(C)oc3c3ccccc23)cc1	-24.9	–
COc1ccc(N2CCN(Cc3nc4c(c(=O)[nH]c(=O)n4C)n3Cc3ccc(Cl)cc3)CC2)cc1	-17.7	–
Cc1nn(Cc2ccccc2)c(Cl)c1C(=O)OC1CCOC1=O (stereo unspecified)	-0.814	–
CC(C)(C)c1ccc(S(=O)(=O)Nc2ccc(O)c(Sc3nc4ccccc4s3)c2)cc1	-0.511	–
CN=C1S/C(=C\c2ccc(Sc3ccc(Cl)cc3)o2)C(=O)N1C	-12.7	–
COc1ccccc1C(=O)N/C(=C/c1ccco1)C(=O)Nc1ccc(C(=O)O)cc1	–	50.1 µM (active)
Cc1ccc(-n2nc3ccc(NC(=O)/C=C/c4ccco4)cc3n2)cc1C	–	44.7 µM (active)
CC(=O)Nc1cc(C(=O)NCc2ccc(F)cc2Cl)ccc1Sc1ccc(Cl)cc1	-16.2	–
O=c1/c(=C/c2ccc(CNS(=O)(=O)c3ccccc3)o2)sc2n1CCN=2	–	50.1 µM (active)
C/C(=N\Nc1ccc(S(N)(=O)=O)cc1[N+](=O)[O-])c1cccs1	–	11.2 µM (active)
Cc1cc(/C=C2\SC(=O)N(C)C2=O)c(C)n1-c1cccc(C(=O)O)c1	–	28.2 µM (active)
O=C(O)c1cc(Cl)c(Cl)cc1C(=O)Nc1cccc2ncccc12	-0.55	–
CN(C)CCNC(=O)c1[nH]nc2c1CCc1ccccc1-2	4.83	–
O=c1c(NCc2cccs2)nccn1-c1ccccc1	-23.5	–
Cc1cccc(NC(=O)/C(=C\c2ccco2)NC(=O)c2ccccc2)c1	0.753	–
Cc1ccc2nc(/C(C#N)=C/c3ccc(-c4ccc(C(=O)OC(C)C)cc4)o3)[nH]c2c1	–	28.2 µM (active)
CN1C/C(=C/c2cccs2)C(=O)/C(=C\c2cccs2)C1	3.47	–
Cc1ccc2nc(-c3ccc(O)cc3)c(Nc3ccc4c(c3)OCO4)n2c1	39.3	–
CCCn1c2ccccc2c2cnn(CC(=O)N(CC)c3cc(C)ccc3C)c(=O)c21	1.29	–
CCc1ccc(CN(Cc2ccco2)C(=O)COc2ccc(Cl)c(C)c2)cc1	0.226	–
O=C(/C=C/c1cn(CC(O)CN2CCc3ccccc32)c2ccccc12)c1ccc(Br)cc1 (stereo unspecified)	36.6	–
CCOC(=O)C1CCN(C(c2ccc(F)cc2)c2sc3nc(-c4ccco4)nn3c2O)CC1 (stereo unspecified)	1.93	–
O=C1NN(c2ccccc2)C(=O)/C1=C/c1ccc(-c2cccc(C(=O)O)c2)o1	–	35.5 µM (active)
O=C(Cn1cnc2ccccc21)N/N=C/c1ccco1	10.1	–
CCc1nnc(NC(=O)C2CCCN2S(=O)(=O)c2ccccc2)s1 (stereo unspecified)	-1.63	–
Cc1ccc2nc(-c3ccncc3)cc(C(=O)Nc3ccc(OC(F)F)cc3)c2c1	–	8.91 µM (active)

Compound	activity change, negative = inhibition [%]	Potency
CSc1ccc(CCNC(=O)c2cnn(-c3ccccc3)c2-n2cccc2)cc1	-27.9	–
CCOC(=O)c1c(NC(=O)CSc2cn(CCNC(=O)c3cccc(C(F)(F)F)c3)c3ccccc23)sc2c1CCC2	1.43	–
CCOc1ccc(Nc2nc(Cc3nnc(SCC(=O)NC4CCCC4)n3C)cs2)cc1	19.3	–
CN1C=CC=C/C1=C1\SC(=S)N(Cc2ccccc2)C1=O	6.67	–
CCc1ccc(NC(=O)c2sc3nc4c(cc3c2N)CN(CC)CC4)cc1	-13.7	–
COc1cccc(OCc2nnc3n2N=C(c2ccccc2)C(CC(=O)O)S3)c1 (stereo unspecified)	1.71	–
O=C(O)C(c1ccccc1)N1C(=O)/C(=C\c2ccc(-c3cccc(Cl)c3)o2)SC1=S (stereo unspecified)	–	50.1 µM (active)
CCC(Sc1nnc(-c2ccc(OC)cc2)c(-c2ccc(OC)cc2)n1)C(=O)NC1CCCCC1 (stereo unspecified)	1.49	–
Fc1ccc(-c2ccc(-c3nn4c(-c5ccco5)nnc4s3)o2)cc1	–	44.7 µM (active)
CCOc1ccc(Nc2c(S(=O)(=O)c3ccccc3)cnc3ccccc23)cc1	-23.2	–
Cc1ccccc1NC(=O)Cn1cc(C(=O)c2cccs2)c2ccccc21	-21.9	–
COc1ccc(-c2nc3c(c(SCC(=O)Nc4ccc(C(=O)O)cc4)n2)Cc2ccccc2O3)cc1	–	2.24 µM (active)
COc1ccc2nc(SCc3ccccc3)nc(C)c2c1	-28.5	–
CCOC(=O)c1c(NC(=O)c2ccc(S(=O)(=O)N3CCCC(C)C3)cc2)sc2c1CCN(C(C)C)C2 (stereo unspecified)	-0.886	–
Cc1nnc(NC(=O)CSc2nc3c([nH]c4ccccc43)c(=O)n2-c2cccc(Cl)c2)s1	2.52	–
C#CC(C)(CC)NC(=O)Cn1nnc(-c2ccc(OCc3c(F)cccc3Cl)cc2)n1 (stereo unspecified)	-7.54	–
NC(=O)c1c(NC(=O)CSc2nc(N)cc(=O)[nH]2)sc2c1CCCC2	-5.47	–
COc1cc(OC)cc(-c2nnc(SCC(=O)Nc3ccc(C(=O)O)cc3)s2)c1	0.87	–
O=C(c1cnn(-c2ccc(F)cc2)c1-n1cccc1)N1CCN(c2ccc(F)cc2)CC1	1.09	–
CCC(=O)N1CCc2cc(S(=O)(=O)NC(CC(C)C)C(=O)NCCc3cccc(C)c3)ccc21 (stereo unspecified)	-3.09	–
Cc1cc(C)cc(N(CC(=O)NCCSCc2ccco2)S(C)(=O)=O)c1	0.739	–
CCOc1nc(NCCN2CCOCC2)nc(Nc2ccc(C)cc2)n1	32	–
CCOC(=O)C1CCN(C(=O)CSc2c3c(nc4ccc(Cl)cc24)CCCC3)CC1	-25.2	–
